About 550 (0.16%) of roughly 350,000 compounds were called active. The full list was thinned out, with actives kept by preference. Unmarked numbers belong to inactive results. No stated cut-off is given here; in the data, active means activation mostly above about 9.7% (no sharp cut-off); inconclusive means no clear call, values can overlap the other calls; inactive means mostly below about 3.7%.
Assay: inducers of Vibrio cholerae quorum light production without autoinducers, primary screen, BH1578 luxS cqsA deficient, single point (AID 588436)
Conditions: V. cholerae BH1578 lux reporter, luminescence, 6 h, at 18.7 µM; stronger effect = higher value
Compound `CC(C)CN(C(=O)Cn1c(=O)cnc2ccccc21)C1CCS(=O)(=O)C1` (stereo not drawn) has an activation of -2.94%. Work on `COc1ccc(S(=O)(=O)N(C)C[C@H]2Oc3c(NC(=O)Nc4ccc5c(c4)OCO5)cccc3C(=O)N([C@H](C)CO)C[C@@H]2C)cc1` yielded an activation of 1.22%. Work on `COc1ccccc1C(=O)NCCn1cc(SCC(=O)NCc2ccco2)c2ccccc21` yielded an activation of -0.41%. With `COc1cc(N/C=C2\CC(=O)NC(C)=C2C#N)cc(OC)c1OC` the activation was -0.38%. With `CCC(=O)NC(NCC1CCCO1)C(Cl)(Cl)Cl` (stereo not drawn) the activation was 16.7% (active). With `Cc1onc(-c2ccccc2)c1C(=O)N1CCOCC1` the activation was 16.7% (active). In the case of `COc1ccc(Cl)cc1NC(=O)C1CC(=O)N(c2ccc(F)cc2)C1` (stereo not drawn), the activation is reported as -0.72%. `COc1ccc2c(c1)c(C(=O)N/N=C/c1cccs1)c(C)n2C` showed an activation of -0.575%. For `CN(CC1CCCO1)S(=O)(=O)c1ccc(C(=O)Nc2ccc([N+](=O)[O-])cc2)cc1` (stereo not drawn), the activation was “inactive”. Work on `COC(=O)c1ccc(C2NC(=O)NC(C)=C2C(=O)N(C)C)cc1` (stereo not drawn) yielded an activation of -3.1%. For `C=CCn1cc(-c2cccc(C(F)(F)F)c2)cc(C#N)c1=O`, the activation was -4.13%. Work on `COc1ccc(Cl)cc1NC(=O)CN(C)Cc1ccc(OC)c(OC)c1` yielded an activation of -0.294%. `CC(=O)OCC(COC(C)=O)OC(C)=O` showed an activation of -1.4%. With `Cn1c(C(=O)O)ccc1S(=O)(=O)N(Cc1ccccc1)Cc1ccccc1` the activation was “inactive”. Compound `CCOc1ccccc1NC(=O)CCc1nnc2ccc(NCc3ccco3)nn12` has an activation of -0.0905%. For `O=C(COc1coc(CN2CCN(c3ccccc3F)CC2)cc1=O)N1CCc2ccccc21`, the activation was -0.376%. Compound `CCOc1ccc(OCc2cccc(C(=O)N(CC)CC)c2)cc1` has an activation of -0.345%. In the case of `CC(C)CC(=O)N1CCN(Cc2ccccc2Br)CC1`, the activation is reported as 144% (active). In the case of `COc1ccc(-c2cc(C)nc3nc(N)nn23)cc1`, the activation is reported as -1.41%. In the case of `CCOC(=O)C1(CCOC)CCN(Cc2ccc(C(=O)OC)cc2)CC1`, the activation is reported as 0.0345%. With `O=S(=O)(c1cccc(C(F)(F)F)c1)N1CCN(c2cnccn2)CC1` the activation was “inactive”. `COc1ccc(NC(=O)CN(C)C(=O)CC2CCCCC2)cc1` gave an activation of -0.68%. `CS(=O)(=O)c1sc(C(=O)NC(=S)Nc2ccc(OC(F)(F)F)cc2)c2c1C=CCC2` showed an activation of 0.546%. For `COC(=O)Cc1ccc(OCC(=O)Nc2ccc(OC(F)(F)F)cc2)cc1`, the activation was -0.392%. In the case of `CCNc1nc(NCC)nc(N(C)n2cnnc2)n1`, the activation is reported as -0.319%. With `CCCC(=O)n1nc(NCc2ccc(OC)cc2)nc1NCc1ccc(OC)cc1` the activation was “inactive”. With `Cc1cc(C)c(S(=O)(=O)N(C)CC(=O)NCC2CCCO2)c(C)c1` (stereo not drawn) the activation was -0.212%. With `COc1cccc(NS(=O)(=O)c2ccc3[nH]cc(C(=O)NCCCOC(C)C)c(=O)c3c2)c1` the activation was “inactive”. In the case of `CCC(=O)N1c2ccc(S(=O)(=O)NCc3ccco3)cc2CC1C` (stereo not drawn), the activation is reported as -0.345%. With `CCN(CC)c1nc(-c2ccccc2)cc(C(F)(F)F)c1C#N` the activation was 17.9% (active). For `NC(=O)c1nsc(C(=O)N(CC(=O)NCc2ccc(F)cc2)Cc2ccco2)c1N`, the activation was 25% (active). In the case of `CCC(=O)c1c[nH]c(C(=O)NCC2CCCO2)c1` (stereo not drawn), the activation is reported as -0.144%. For `COc1ccccc1NC(=O)c1cc(N2C(=O)C3C4CCC(C4)C3C2=O)ccc1Cl` (stereo not drawn), the activation was “inactive”. In the case of `COc1cc(OC)cc(C(=O)Nc2ccc(-c3nc4ccccc4o3)c(O)c2)c1`, the activation is reported as -1.79%. In the case of `CCN(CC(=O)NCC(=O)Nc1cccc(C)c1C)Cc1ccccc1`, the activation is reported as “inactive”. For `COc1ccc(CNc2nnnn2C)cc1`, the activation was 25.8% (active). With `CCN(CC(=O)NCc1ccc(Cl)cc1)C(=O)CSc1ccccc1` the activation was 39.3% (active). `CC(=O)OCCN(CCCn1c(-c2ccncc2)nc2ccccc21)c1nc(-c2ccc(C)cc2)cs1` gave an activation of -0.447%. With `Cc1ccsc1C(=O)N[C@@H](C)c1nnc2ccccn12` the activation was -5.76%. For `Cc1cccc(CN2CCC(n3nccc3NC(=O)c3ccccc3C)CC2)n1`, the activation was -0.82%. With `COC(=O)C1=C(C)N=C2SC(C)C(=O)N2C1/C=C/c1ccccc1` (stereo not drawn) the activation was “inactive”. With `CCOC(=O)C1(CCOc2ccccc2)CCN(Cc2ccc(C#CCCO)cc2)CC1` the activation was “inactive”. `CNc1cncc(-c2cccc(C(=O)N3CCOCC3)c2)n1` gave an activation of 3.33%. For `CC(=O)Nc1cccc(-c2cc3nc(NCc4cccnc4)n(C)c(=O)c3s2)c1`, the activation was “inactive”. Work on `COc1ccc2[nH]c(=O)c(CN(Cc3cccnc3)S(=O)(=O)c3ccccc3F)cc2c1` yielded an activation of 0.282%. `COCCNc1ncnc2c1ncn2[C@H]1CN(CCN2CCOCC2)C[C@@H](CO)O1` gave an activation of -0.715%. In the case of `O=C(NC1CCN(C(=S)NCc2ccco2)CC1)c1ccc(F)cc1`, the activation is reported as “inactive”. With `COC(=O)CN1C(=O)C(C)(C)Oc2ccc(C(=O)Nc3cccc(OC)c3)cc21` the activation was -0.813%. In the case of `COc1ccc(-n2ncc3c2CC(C)(C)CC3NC(=O)CCc2c(C)noc2C)cc1` (stereo not drawn), the activation is reported as -0.606%. With `COc1cccc(-n2c(N)cc(=O)nc2SCC(=O)Nc2cc(C)on2)c1` the activation was 0.462%. With `CCN(CC(=O)NCc1ccc(Cl)cc1)C(=O)c1c(C)noc1C` the activation was “inactive”. Work on `CC(=O)Nc1ccc(Oc2ccc3c(c2)C(=O)NC3=O)cc1` yielded an activation of 0.165%. `CSc1ccc(S(=O)(=O)NCc2ccc(Cl)cc2)cc1` showed an activation of -1.22%. With `O=C(Nc1ccc(F)cc1)c1cc2c(s1)CCCC2` the activation was 0.953%. Compound `Cc1ccc(C)c(NC(=O)c2cc(-c3cc(C)cc(C)c3O)n[nH]2)c1` has an activation of 1.16%. With `CCC1CCCCN1C(=O)Nc1cccc(NC(=O)N2CCCCC2CC)c1` (stereo not drawn) the activation was “inactive”. With `CC(C)(C)c1ccc(/C=C2\Oc3c(ccc(O)c3CN3CCN(CCO)CC3)C2=O)cc1` the activation was -0.166%. For `COc1cccc(N(C(=O)CNC(=O)c2ccco2)C(C(=O)NC2CCCCC2)c2cccnc2)c1` (stereo not drawn), the activation was 0.162%.
